Assay [1] can be described thus: qHTS assay for identifying genotoxic compounds that show differential cytotoxicity against isogenic chicken DT40 cell lines with known DNA damage response pathways - wild type cell line (AID 743012). Note: nearly all actives have a fitted effect of over 60% in size. Note: potency is the fitted concentration of half-maximal effect. The method, boiled down: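 Luminescent ATP viability signal (CellTiter-Glo, 30 min RT) recorded after wild type DT40 cells were incubated with compounds for 40 h at 37 C/5% CO2.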
A general note: Quantitative high-throughput screening tests each substance at several concentrations.

Assay [2] can be described thus: qHTS assay for identifying genotoxic compounds that show differential cytotoxicity against isogenic chicken DT40 cell lines with known DNA damage response pathways - Rev3 mutant cell line (AID 743014). Note: nearly all actives have a fitted effect of over 55% in size. Note: potency is the fitted concentration of half-maximal effect.
Assay [3] can be described thus: qHTS assay to identify small molecule antagonists of the androgen receptor (AR) signaling pathway - cell viability counter screen (AID 743033; note: nearly all actives have a fitted effect of over 45% in size; note: potency is the fitted concentration of half-maximal effect).
The target of assay [4] is Androgen receptor (Homo sapiens) (UniProt P10275). The assay is described as follows: qHTS assay to identify small molecule agonists of the androgen receptor (AR) signaling pathway (AID 743036; active = well fitted activation curve with a large enough effect in the signal ratio in the repeat runs, with a control signal flat, not every such curve was filed as active; the % refers to the signal ratio). The method, boiled down:
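Activation was read as beta-lactamase FRET signal from LiveBLAzer B/G substrate, added for 2 h at room temperature. Before that, GeneBLAzer AR-UAS-bla GripTite (HEK293) cells had 16 h compound exposure at 37C.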

For assay [5] the target is unchanged. The assay is described as follows: qHTS assay to identify small molecule agonists of the androgen receptor (AR) signaling pathway using the MDA cell line (AID 743040; note: nearly all actives have a fitted effect of over 20% in size). The method, boiled down: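 Cell-based luciferase reporter: MDA-kb2, MMTV promoter (AR + GR response elements). 16 h compound exposure at 37C; ONE-Glo, 30 min RT, luminescence.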
Assay [6] is described as follows: qHTS assay to identify small molecule antagonists of the androgen receptor (AR) signaling pathway using the MDA cell line - cell viability counter screen (AID 743041; note: nearly all actives have a fitted effect of over 45% in size; note: potency is the fitted concentration of half-maximal effect). The method, boiled down: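 In this qHTS counter assay, fluorescence intensity after CellTiter-Fluor addition indicated viability of MDA-kb2 AR-luc cells given compounds and R1881 for 16 h at 37C.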

In assay [7] the target is Androgen receptor (Homo sapiens) (UniProt P10275). The assay is described as follows: qHTS assay to identify small molecule antagonists of the androgen receptor (AR) signaling pathway using the MDA cell line (AID 743042; note: nearly all actives have a fitted effect of over 55% in size). The method, boiled down:
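MDA-kb2 cells (human breast carcinoma, stably carrying an MMTV-luciferase reporter responsive to AR and GR) were plated at 3,000 cells/well and preincubated 5 hr at 37C, then given compound plus R1881 agonist for 16 h. ONE-Glo luminescence was read.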

Assay [8] can be described thus: qHTS assay to identify small molecule antagonists of the glucocorticoid receptor (GR) signaling pathway - cell viability counter screen (AID 720693). Note: nearly all actives have a fitted effect of over 55% in size.
Assay [9] deals with Androgen receptor (Homo sapiens) (UniProt P10275). The assay is described as follows: qHTS assay to identify small molecule antagonists of the androgen receptor (AR) signaling pathway (AID 743035; active = well fitted inhibition curve with a large enough effect in the signal ratio in the repeat runs, not every such curve was filed as active; the % refers to the signal ratio; note: potency is the fitted concentration of half-maximal effect). In outline:
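Quantitative HTS of the Tox21 10K library used HEK293 AR-UAS-bla cells stimulated with R1881 alongside compound for 16 h at 37C, followed by beta-lactamase FRET detection (LiveBLAzer B/G, 2 h, RT).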

A short description of assay [10]: qHTS assay for identifying genotoxic compounds that show differential cytotoxicity against isogenic chicken DT40 cell lines with known DNA damage response pathways - Rad54/Ku70 mutant cell line (AID 743015). Note: nearly all actives have a fitted effect of over 60% in size. Note: potency is the fitted concentration of half-maximal effect.

“And” between values parts separate entries of the source, which are not always exact repeats. Equal entries are not always repeated. Results filed as inconclusive are left out. Some structures have more than one record in an assay (separate samples or runs), and their calls can disagree. The source made the active and inactive calls. Unless noted, calls come from the whole dose curve; as a rule, active = well fitted curve in the direction sought with a large enough effect in the repeat runs; inconclusive = weak or mixed curves; inactive = no such curve, though single readings can be large; an effect the other way counts as inactive or inconclusive.

Sequence of Androgen receptor (Homo sapiens) (P10275 whole entry, looked up): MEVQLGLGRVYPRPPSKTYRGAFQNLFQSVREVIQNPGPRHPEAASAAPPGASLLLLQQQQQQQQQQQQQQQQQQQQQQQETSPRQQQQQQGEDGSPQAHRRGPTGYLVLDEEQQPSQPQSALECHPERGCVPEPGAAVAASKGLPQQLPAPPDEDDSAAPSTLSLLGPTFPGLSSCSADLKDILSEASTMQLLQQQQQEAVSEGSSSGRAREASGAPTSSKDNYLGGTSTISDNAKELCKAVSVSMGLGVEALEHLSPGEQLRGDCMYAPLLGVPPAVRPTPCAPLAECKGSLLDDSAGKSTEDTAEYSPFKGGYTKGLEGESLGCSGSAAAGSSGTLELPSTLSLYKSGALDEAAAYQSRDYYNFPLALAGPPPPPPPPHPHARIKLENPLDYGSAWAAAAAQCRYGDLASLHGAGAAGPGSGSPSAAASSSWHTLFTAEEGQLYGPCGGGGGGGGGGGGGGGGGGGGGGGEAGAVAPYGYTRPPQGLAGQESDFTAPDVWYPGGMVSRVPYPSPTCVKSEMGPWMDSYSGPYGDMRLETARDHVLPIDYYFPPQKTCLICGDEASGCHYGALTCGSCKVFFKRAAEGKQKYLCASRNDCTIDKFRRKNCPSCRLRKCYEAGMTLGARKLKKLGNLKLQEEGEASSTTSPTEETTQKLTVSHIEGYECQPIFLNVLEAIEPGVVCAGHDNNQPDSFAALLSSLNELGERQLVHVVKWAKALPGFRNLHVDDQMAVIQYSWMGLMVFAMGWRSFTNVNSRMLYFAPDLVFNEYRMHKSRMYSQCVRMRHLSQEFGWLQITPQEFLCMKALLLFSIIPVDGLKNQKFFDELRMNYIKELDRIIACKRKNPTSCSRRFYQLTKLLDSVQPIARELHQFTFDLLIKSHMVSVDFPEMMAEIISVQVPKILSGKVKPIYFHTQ

In the case of `O=C(CCN1CCN2CCCC2C1)N1c2ccccc2Sc2ccc(Cl)cc21` (configuration not stated), the Potency in [1] was 10.6 µM (active); in assay [2] it was 11.9 µM (active). Also, the Potency result in assay [3], in assay [5], in assay [6] and in assay [7] was “inactive” in each case. In assay [4], the result was inactive.

For `CC(C)CCCC(C)CCO` (configuration not stated), the Potency result in [8], in assay [9], in assay [5], in assay [6] and in assay [7] was “inactive” each time. Moreover, the compound was called inactive in assay [4].

In the case of `CN(C)CC[C@@H](c1ccc(Br)cc1)c1ccccn1`, the Potency entry in assay [8], in assay [3] and in assay [6] was “inactive” each time.

On to `c1ccc(-c2nc[nH]c2-c2ccccc2)cc1`, for which the Potency entry in [8], in [3] and in assay [6] was “inactive” in each case.

For `Cc1nc2ccccc2n1Cc1ccc(Cl)cc1`, the Potency in assay [1] is 2.11 µM (active); in assay [2] it was 5.31 µM (active); in [10], 4.22 µM (active).

With `CCCCOc1ccc(CC(=O)NO)cc1`, the Potency entry in assay [8] and in assay [6] was “inactive” in each case. The Potency in [2] is 12.7 µM (active).

In the case of `CC[C@]12CCCN3CCc4c(n(c5ccccc45)C(=O)C1)[C@@H]32`, the Potency was 4.52 µM (active) in assay [1], 4.52 µM (active) in [2], 7.17 µM (active) in assay [10] and 9.1 µM (active) in [9]. For the same compound, the Potency entry in assay [3], in assay [5], in [6] and in assay [7] was “inactive” in each case.

As to `COC(=O)CSc1cc(N=c2sc(=O)n3n2CCCC3)c(F)cc1Cl`, the Potency result in assay [5], in [6] and in [7] was “inactive” in each case.

`CC[C@H](C)[C@@H](C(=O)O)n1sc2ccccc2c1=O`: the Potency result in assay [1] and in assay [6] was “inactive” throughout.

In the case of `O=C(O)c1cccc(N(Cc2cccnc2)c2ccc(OC(F)F)c(OC(F)F)c2)c1`, the Potency entry in assay [8], in assay [3], in assay [5] and in assay [6] was “inactive” in each case.

On to `O=C1[C@H](CC[C@H](O)c2ccc(F)cc2)[C@@H](c2ccc(O)cc2)N1c1ccc(F)cc1`, for which the Potency entry in [8], in assay [3] and in [6] was “inactive” in each case.

For the compound `CCCCCOC(=O)COc1cc(N2C(=O)C3=C(CCCC3)C2=O)c(F)cc1Cl`, the Potency result in assay [8], in assay [2], in assay [3] and in assay [6] was “inactive” throughout.

For `Oc1ccc(O)c2c(O)cccc12`, the Potency result in assay [1], in assay [2], in assay [10] and in assay [3] was “inactive” throughout.

Regarding `C=CC(=O)OCC(C)OCC(C)OCC(C)OC(=O)C=C` (configuration not stated), the Potency was 15.4 µM (active) in [1], 19.3 µM (active) in assay [2] and 54.9 µM (active) in [3]. In addition, the Potency entry in [6] was “inactive”.

Take `CCc1nn(C2CCCCC2)c2cc(C3(C#N)CCC(C(=O)O)CC3)ccc12` (configuration not stated): the Potency in assay [10] is 61.1 µM (active). In assay [6], the Potency entry was “inactive”.

With `Nc1cnn([C@@H]2O[C@H](CO)[C@@H](O)[C@H]2O)c(=O)n1`, the results for the Potency in assay [1] and in assay [10] were 27.3 µM (active) and 6.12 µM (active), respectively. The Potency result in assay [3] and in [6] was “inactive” each time.

For `O=C(O)Cc1cc(I)c(Oc2ccc(O)c(I)c2)c(I)c1`, the Potency result in assay [1], in [2], in [3] and in assay [6] was “inactive” each time. Besides, the Potency result in [10] is “inactive and 54.5 µM (active)”.

As for `C=CC[N+]1([C@H]2C[C@H]3[C@@H]4CC[C@H]5C[C@H](OC(C)=O)[C@@H](N6CCCCC6)C[C@]5(C)[C@H]4CC[C@]3(C)[C@H]2OC(=O)CC)CCCCC1`, the Potency result in [8], in assay [3] and in [6] was “inactive” each time.

`CCCCC(CC)COCCCN` (configuration not stated): in [2], the Potency is 60.4 µM (active). Also, the Potency entry in [6] was “inactive”.

With `CC1(C)CCC(C)(C)c2cc(NC(=O)c3ccc(C(=O)O)cc3)ccc21`, in assay [1], the Potency is 26.6 µM (active). Besides, the Potency result in assay [3] was “inactive”.

As for `O=c1[nH]cnc2ccccc12`, the Potency result in assay [8], in assay [3] and in [6] was “inactive” each time.

In the case of `CCCC(=O)OCC`, the Potency result in assay [8] and in assay [6] was “inactive” each time. The Potency in [10] is 68.6 µM (active).

For the compound `CCOc1nc2cccc(C(=O)O)c2n1Cc1ccc(-c2ccccc2-c2nn[nH]n2)cc1`, the Potency entry in assay [2], in assay [3], in assay [9], in [5], in assay [6] and in assay [7] was “inactive” in each case. The compound was called inactive in [4].

Regarding `CN(C(=O)CCCOc1ccc2[nH]c(=O)ccc2c1)C1CCCCC1`, the Potency result in assay [8], in assay [2], in assay [3] and in assay [6] was “inactive” each time.

In the case of `CCOc1ccc(NC(=O)CC(C)=O)cc1`, the Potency result in assay [8], in assay [3] and in assay [6] was “inactive” throughout.

Take `CC(C)(C)c1cc(O)c(C(C)(C)C)cc1O`: the Potency in [1] was 12.2 µM (active); in assay [2] it was 13.7 µM (active); in assay [10] it was 13.7 µM (active); in assay [9], 43.6 µM (active). The compound was called inactive in assay [4]. In addition, the Potency entry in assay [5] and in assay [6] was “inactive” each time.

Regarding `C#CCOC(=O)[C@@H](C)Oc1ccc(Oc2ncc(Cl)cc2F)cc1`, the Potency result in [2], in assay [3] and in assay [6] was “inactive” throughout.

As for `Oc1ccc(Sc2ccc(O)cc2)cc1`, the Potency entry in [8], in [3] and in assay [6] was “inactive” throughout.

Take `CCCCCOC(=O)c1ccc(O)cc1`: the Potency result in assay [8], in assay [3] and in assay [6] was “inactive” throughout.

Turning to `N#Cc1cc2ccccc2c2ccccc12`, the Potency entry in assay [8] and in assay [6] was “inactive” in each case.

Regarding `O=C=NC1CCC(CC2CCC(N=C=O)CC2)CC1` (configuration not stated), the Potency result in assay [8] and in assay [3] was “inactive” throughout. In addition, the Potency in assay [2] was 54.5 µM (active); in [6] it was 6.86 µM (active).

Take `COc1ccc([C@@H]2Sc3ccccc3N(CCN(C)C)C(=O)[C@@H]2OC(C)=O)cc1`: the Potency entry in assay [8], in assay [3] and in assay [6] was “inactive” each time.

Consider `C[C@@H](C1=C(CCN(C)C)Cc2ccccc21)c1ccccn1`, for which the Potency entry in assay [8] and in assay [6] was “inactive” each time.

The values above are taken from PubChem BioAssay (Tox21).
